# HT1080 IDH1KD tx – kills HT-1080 cells with IDH1 knockdown; Potency, µM (series often up to 46.1 µM), for the others: top-dose activity, negative = toxicity, most hits filed as cytotoxic; HT-1080 IDH1 knockdown viability, ATP luminescence, 48 h; 360,000 tested, 2% active;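 note: potency is the fitted concentration of half-maximal effect; 0% = DMSO wells and -100% = cell-free medium wells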
#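 CellTiter-Glo luminescence after 48 h compound exposure at 37 degrees C of IDH1-knockdown HT-1080 cells in 5% FBS RPMI. %Activity scaled between DMSO wells and cell-free media wells, with curves fitted and assigned curve classes.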
# DT40 TDP1 no CPT – qHTS for Inhibitors of human tyrosyl-DNA phosphodiesterase 1 (TDP1): qHTS in cells in absence of CPT | Potency, µM (titrated, usually from 46.2 µM), for the others: top-dose activity change, negative = growth inhibition, hits mostly inhibitors | DT40 Tdp1-/- hTDP1 cells, no CPT, ATP luminescence, 48 h | 420,000 tested, 15% active | AID 686978, 2013; note: potency is the fitted concentration of half-maximal effect; nearly all actives have a fitted effect of over 55% in size
#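 Chicken DT40 Tdp1-/- cells stably complemented with human TDP1 were seeded at 400 cells/well with DMSO in place of 20 nM camptothecin. After compound pinning, cells grew at least 48 hr at 37 °C; viability read by CellTiter-Glo luminescence.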
# IL-1B inflam inh – inflammasome signaling inhibition, IL-1 beta readout. activity change, % at 57.5 µM. THP-1 LPS/ATP IL-1B secretion, AlphaLISA, 16 h; active compounds read low. 360,000 tested, 4.7% active. AID 743279; in the data active = activity change below about -50%; inconclusive = mostly about -30% to -49%
#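 Secreted IL-1B measured by AlphaLISA bead assay after 16 h compound exposure of THP-1 cells; compounds (final up to 57.5 uM) added 1 h before LPS (250 ng/mL) and ATP (1.25 mM) stimulation; lower signal means less secretion.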
# 12-LOX inh – ALOX12 (human) lipoxygenase inhibition; purified 12hLO, xylenol orange hydroperoxide absorbance; 580,000 tested, 1.1% active; Potency, µM (top dose mostly 108 µM), inactives show top-dose activity change, negative = inhibition, hits mostly inhibitors; P18054; AID 1671190; note: potency is the fitted concentration of half-maximal effect
# Target sequence (P18054 whole entry, looked up): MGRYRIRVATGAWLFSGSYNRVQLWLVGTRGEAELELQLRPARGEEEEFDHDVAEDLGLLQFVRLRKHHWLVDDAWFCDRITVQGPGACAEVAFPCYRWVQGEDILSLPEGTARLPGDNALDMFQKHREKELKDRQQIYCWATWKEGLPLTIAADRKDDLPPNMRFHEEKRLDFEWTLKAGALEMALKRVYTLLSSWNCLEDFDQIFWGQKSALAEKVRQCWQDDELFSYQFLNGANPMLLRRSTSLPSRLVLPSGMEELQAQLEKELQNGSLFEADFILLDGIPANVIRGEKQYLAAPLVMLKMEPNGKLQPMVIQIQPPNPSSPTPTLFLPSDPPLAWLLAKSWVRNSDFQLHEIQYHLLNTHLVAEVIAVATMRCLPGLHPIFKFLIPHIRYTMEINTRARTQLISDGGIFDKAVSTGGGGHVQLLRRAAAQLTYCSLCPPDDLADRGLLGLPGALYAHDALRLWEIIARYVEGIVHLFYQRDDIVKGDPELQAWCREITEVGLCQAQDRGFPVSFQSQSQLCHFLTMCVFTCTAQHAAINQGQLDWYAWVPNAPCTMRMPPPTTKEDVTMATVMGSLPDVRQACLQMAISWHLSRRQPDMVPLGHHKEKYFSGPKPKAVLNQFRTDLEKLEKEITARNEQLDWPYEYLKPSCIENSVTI
#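 Hydroperoxide product was detected by ferrous iron/xylenol orange as the 573 to 405 nm absorbance ratio. Arachidonic acid at 40 uM (final) was turned over for 30 min at room temperature by 150 nM human 12hLO, pH 7.0 Hepes buffer, after 15 min compound preincubation.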
# DT40 TDP1 CPT – DT40-hTDP1 cell growth loss with CPT | chicken DT40 Tdp1-/-;hTDP1 cells + 20 nM CPT, ATP luminescence, 48 h | Potency, µM (series often up to 46.2 µM), without a hit: top-dose activity change, negative = growth inhibition, most hits filed as inhibitors | 420,000 tested, 12% active | AID 686979; note: potency is the fitted concentration of half-maximal effect; nearly all actives have a fitted effect of over 55% in size
#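 Chicken DT40 Tdp1-/- cells complemented with human TDP1, 400 cells/well, exposed to compounds plus 20 nM camptothecin for at least 48 h at 37 C; viability read as ATP content by CellTiter-Glo luminescence.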
# HT1080NT lethal – kills 2HG-producing HT-1080-NT fibrosarcoma cells; HT-1080-NT fibrosarcoma viability, CellTiter-Glo ATP luminescence, 48 h; Potency, µM (top dose mostly 46.1 µM), without a hit: top-dose activity, negative = less viability, most hits filed as cytotoxic; AID 686970; 360,000 tested, 1.6% active;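 note: NT is the 2HG producing partner of a matched IDH1 knockdown line; potency is the fitted concentration of half-maximal effect; 0% = DMSO-treated cells and -100% = media-only wells without cells; nearly all actives have a fitted effect of over 55% in size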
#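 750 cells/well, RPMI + 5% FBS; 2 h settle, compound pin-transfer, 48 h at 37 degrees C. CellTiter-Glo 10 min RT, luminescence. Normalized to DMSO and media-only wells.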
# * marks the source's active call; other numbers are inactive results; ? = inconclusive; . = no result shown; [ ] = another dose, or the depositor's remark. This excerpt belongs to a sample that is enriched for hits. Unless noted, calls come from the whole dose curve; as a rule, active = well fitted curve in the direction sought with a large enough effect; inconclusive = small, poorly fitted or top-dose-only effect, or another doubt; inactive = no such curve, though single readings can be large; an effect the other way counts as inactive or inconclusive. Unless noted, % is set by controls: 0 for no effect and ±100 for the full control effect.
SMILES,HT1080 IDH1KD tx,DT40 TDP1 no CPT,IL-1B inflam inh,12-LOX inh,DT40 TDP1 CPT,HT1080NT lethal
CC(=O)Nc1ccc(NC(=O)c2ccc(S(=O)(=O)N(C)c3ccccc3)cc2)cc1,2%,?,0,27%,?,-4%
CCOC(=O)CN1C(=O)C(=O)c2cccc(C)c21,2%,?,-3,11%,?,0%
CC(=O)n1c2ccccc2c2nc3ccccc3nc21,10%,7%,44,.,-5%,13%
CC1(C(=O)NS(=O)(=O)C2CC2)CCN(C(=O)c2cc(F)cc(F)c2)C1 (configuration not stated),4%,8%,12,13%,6%,23%
Cc1ccc(-c2cccc(-c3cc(=O)oc4ccc(C(C)(C)C)cc34)c2)cc1,0%,23µM*,34,5%,?,2%
CCC1=NN(C(=O)COc2ccccc2)C(O)(c2ccc(Br)cc2)C1 (configuration not stated),-7%,21µM*,6,-12%,?,-20%
Cc1ccc(Cl)cc1NC(=O)C1CCCN1S(=O)(=O)c1ccc(-c2ccc(=O)[nH]n2)s1 (configuration not stated),?,15µM*,-77*,-8%,-25%,-22%
NC1CCCCN(C(=O)c2csc(Cc3ccccc3)n2)C1 (configuration not stated),.,.,.,16%,.,.
CCOC(=O)N1CCN(S(=O)(=O)c2ccc(OCC)c(C)c2)CC1,-5%,9.2µM*,-5,-24%,?,-1%
COc1cc(N(C)C)c(OC)cc1/C=C1\Cc2ccccc2C1=O,.,11µM*,.,.,?,.
C=CSc1sc(Cl)c(N2CCOCC2)c1[N+](=O)[O-],?,?,-105*,-11%,0%,?
CC(C)(C)n1nnnc1C(c1ccc(Cl)cc1)N1CCCc2ccccc21 (configuration not stated),10%,15µM*,29,-1%,?,4%
COc1cc2oc3ccccc3c(=O)c2cc1OC,0%,?,-51*,0%,?,-24%
CCc1nc2ccc(C(=O)Nc3ccc(OC)c(OC)c3)cn2c1N(CC)Cc1cccc(Br)c1,16µM*,23µM*,-57*,13%,23µM*,?
CSc1ccc(S(=O)(=O)NCC(=O)OCC(=O)N2CC(C)CC(C)C2)cc1[N+](=O)[O-] (configuration not stated),0%,9%,-1,?,1%,0%
O=C(Nc1ccc(N2CCN(C(=O)c3ccc(Cl)cc3)CC2)cc1)c1cccnc1,5%,?,?,11%,?,3%
CC(C)c1cc(=O)oc2c3c4c(cc12)CCCN4CCC3,4%,?,-28,14%,16µM*,-5%
O=C(Nc1ccc2c(c1)OCCO2)c1oc2ccccc2c1NC(=O)C1CC1,-11%,?,-2,-5%,?,-9%
CC(C)(C)C(=O)O/N=C(\N)c1ccc([N+](=O)[O-])s1,-8%,6.5µM*,0,?,6.5µM*,?
CCC(=O)N1CCc2cc(CNS(=O)(=O)c3c(C)cc(C)cc3C)ccc21,.,21µM*,.,?,?,.
Cc1cc2ncc(-c3ccccc3)nc2cc1C,2%,?,23,0%,-13%,-1%
CCCc1nc2ccc(C(=O)OC)cn2c1Cc1cccc(F)c1,?,?,17,-28%,?,-14%
N#CCC(=O)Nc1ccc(C(=O)OCC(=O)c2ccc3c(c2)OCCO3)cc1,10%,18µM*,17,-3%,?,17%
C=CC[C@@H](CC(=O)N(CCO)Cc1ccccc1)C(=O)N[C@H](COC(=O)[C@@H](CC=C)Cc1ccc(F)cc1)Cc1c[nH]c2ccccc12,?,?,0,?,?,?
Cc1cc(C)c(Nc2nc3ccccc3n3c(C)nnc23)c(C)c1,.,13µM*,.,-26%,15µM*,.
SMILES,HT1080 IDH1KD tx,DT40 TDP1 no CPT,IL-1B inflam inh,12-LOX inh,DT40 TDP1 CPT,HT1080NT lethal
O=C(N/N=C/c1cn(-c2ccccc2)nc1-c1cccnc1)c1cccnc1,11%,-22%,?,4%,-29%,3%
COC(=O)C1C(=O)C2=C(CC1C)NC(C)=C(C(=O)OC1CCCCC1)C2c1ccc(N(C)C)cc1 (configuration not stated),-11%,16µM*,-3,0%,?,-6%
O=C(Cc1ccc(F)cc1)NCCc1csc(-c2ccc(C(F)(F)F)cc2)n1,.,.,.,-18%,.,.
c1ccc(COn2nnc3ccccc32)c(COn2nnc3ccccc32)c1,-2%,10µM*,?,-16%,18µM*,-5%
COc1ccc(Br)cc1/C=C/C(=O)Nc1ccc2ccccc2c1,1%,?,-20,-8%,?,11%
Cc1ccc(S(=O)(=O)N2CCN(C(=O)c3cc(-c4ccc(Br)cc4)n[nH]3)CC2)c(C)c1,.,12µM*,.,-20%,16µM*,.
Cc1nc2ccc(C(=O)N3CCC(OCc4cccnc4)CC3)cc2nc1C,.,.,.,35%,.,.
CCC(CC)CN1CCOCCNC(=O)CC1,.,.,.,34%,.,.
C=CCN1C(=O)/C(=C/c2ccsc2)SC1=S,2%,3%,0,11%,4%,-2%
CCC(C)[C@H](NC(=O)C1CC(=O)N(c2ccc(OC)cc2)C1)C(=O)NC1CCCC1 (some centres not stated),13%,24%,13,8%,-9%,0%
Cc1ccc2c(c1)C(=O)N1[C@H]3c4cc(Cl)ccc4OC[C@@H]3[C@H](c3ccccc3)[C@]1(C)C(=O)N2,?,16µM*,-29,-2%,?,-26%
CC(=O)N1CCC(Cc2noc(C3CCOCC3)n2)C1 (configuration not stated),.,.,.,32%,.,.
CN(c1ccccc1)S(=O)(=O)c1cccc(NC(=O)COc2cccc([N+](=O)[O-])c2)c1,0%,23µM*,-12,0%,?,1%
CCc1cccc2c1NC(=O)C21N2CCCC2C(C(=O)c2ccc3ccccc3c2)C12C(=O)Nc1ccccc12 (configuration not stated),-10%,13µM*,-105*,-11%,18µM*,-7%
CN1Cc2cc(C(=O)N3CCC(C4CCNCC4)CC3)ccc2N[C@@H](CC(=O)O)C1=O,.,.,.,-29%[22.9 µM],.,.
CN(CCc1ccccc1)C(=O)c1ccc(NC(=O)Cc2cccc(NC(=O)C3CCN(S(=O)(=O)c4cccc([N+](=O)[O-])c4)CC3)c2)cc1,2%,-28%,-14,?,-24%,4%
CCc1ccccc1N(CC(=O)N1CCc2ccccc2C1)S(C)(=O)=O,10%,?,-6,-2%,-18%,12%
COc1ccc2nc3n(c2c1)[C@@H](CNC1CCN(C)CC1)COC3,.,.,.,25%[176 µM],.,.
CC(C)(C)c1ccc(C(=O)N2CCC2(C)C(=O)Nc2cnc3ccccc3c2)cc1 (configuration not stated),-19%,26µM*,-8,?,23µM*,-2%

# Screening results as filed in PubChem BioAssay.
